Drawing on PubChem BioAssay (NCATS), this text covers outcome and Potency for four molecules.

Results filed as inconclusive are left out. Entries that show only a call come without a potency. The source made the active and inactive calls. Unless noted, the call rests on the fitted dose curve; in most records, active means well fitted curve in the direction sought with a large enough effect; inconclusive means small, poorly fitted or top-dose-only effect, or another doubt; inactive means no such curve, though single readings can be large; an effect the other way counts as inactive or inconclusive.

Test [1] has as its target Tumor susceptibility gene 101 protein (Homo sapiens) (UniProt Q99816). Nature of the test: qHTS Assay for Iinhibitors of HIV-1 Budding by Blocking the Interaction of PTAP/TSG101: Hit Validation (AID 651600). Further: nearly all actives have a fitted effect of over 70% in size. The procedure, abridged:
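Measuring PTAP–Tsg101 interaction by FP: protein at 10 uM and fluorescent peptide at 50 nM (final), buffer 10 mM HEPES pH 7.5 with 0.15 M NaCl, 3 mM EDTA, 0.1 mM TCEP, 0.01% Tween 20; 20 min incubation, r.t.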

A short description of test [2]: Confirmatory screen GU Rhodamine qHTS for Zika virus inhibitors qHTS (AID 1347157). Further: nearly all actives have a fitted effect of over 70% in size. The procedure, abridged: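 Percent inhibition came from the 15-min rise in Rhodamine110 fluorescence (1.5 microM substrate, ~15% conversion), normalized to no-inhibitor and no-enzyme wells and Hill-fitted. Unlinked protease, 25 nM, pH 8.0 Tris buffer; compounds up to 114 microM, 15-min preincubation.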
On the technique in general: qHTS replaces the single test concentration by a dilution series.

Test [3] relates to 7G8. Nature of the test: qHTS profiling for inhibitors of Plasmodium falciparum proliferation (AID 504749). Further: potency means the concentration at half of the fitted maximal effect; nearly all actives have a fitted effect of over 60% in size. The settings on record: P. falciparum in erythrocytes, SYBR Green DNA, 72 h; series mostly up to 28.7 µM. The procedure, abridged:
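Infected RBCs, 0.3% parasitemia/2.5% Hct final; cpd 72 h, 37 C, 5% CO2; lysis buffer with saponin/triton/SYBR Green I, o/n RT dark; FI 485/535; norm. to artemisinin (0.29 uM) and DMSO.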

Test [4] is described as follows: Confirmatory qHTS for activators (rescue) of SARS-CoV-2 Cytopathic Effect (CPE) (AID 1508606; calls by dose curve; further: nearly all actives have a fitted effect of over 70% in size).
Test [5] can be described thus: Cytotoxicity counterscreen for inhibitors of SARS-CoV-2 cell entry (AID 1645845; calls by dose curve; further: nearly all actives have a fitted effect of over 50% in size). Put shortly: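 48 h compound treatment (after 1 h preincubation), HEK293-ACE2 cells, 37 C/5% CO2; ATP luminescence endpoint; normalized to cell wells and media blanks.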
On the technique in general: Counterscreens check selectivity or assay interference.

Sequence of Tumor susceptibility gene 101 protein (Homo sapiens) (Q99816 whole entry, looked up): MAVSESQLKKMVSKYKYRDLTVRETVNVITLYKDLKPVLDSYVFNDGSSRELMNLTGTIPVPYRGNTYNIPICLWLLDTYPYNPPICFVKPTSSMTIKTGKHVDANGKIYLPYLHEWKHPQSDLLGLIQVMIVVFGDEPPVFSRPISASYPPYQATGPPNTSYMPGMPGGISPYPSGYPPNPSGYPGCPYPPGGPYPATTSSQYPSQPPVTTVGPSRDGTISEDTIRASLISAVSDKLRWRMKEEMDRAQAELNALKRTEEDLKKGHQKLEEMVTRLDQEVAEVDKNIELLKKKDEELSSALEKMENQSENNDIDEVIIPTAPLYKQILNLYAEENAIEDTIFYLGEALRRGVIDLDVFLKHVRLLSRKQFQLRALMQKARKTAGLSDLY

Turning to `CC(C)C[C@H]1C(=O)N2CCCC2[C@]2(O)O[C@](NC(=O)[C@@H]3C=C4c5cccc6[nH]cc(c56)CC4N(C)C3)(C(C)C)C(=O)N12` (stereo not given in full), in test [1], the molecule was classed as inactive.
`O=C(O)c1ccccc1-c1c2cc(Br)c(=O)cc-2oc2[c]([Hg])c(O)c(Br)cc12`: the Potency entry in test [2] is “inactive”.
As to `CC(C)[C@@]1(NC(=O)[C@H]2CC3c4cccc5[nH]cc(c45)C[C@H]3N(C)C2)O[C@@]2(O)C3CCCN3C(=O)[C@@H](Cc3ccccc3)N2C1=O` (stereo not given in full), the Potency in test [3] is 199 nM (active).
Consider `Cc1[nH]c(/C=C2\C(=O)Nc3ccc(S(=O)(=O)N(C)c4cccc(Cl)c4)cc32)c(C)c1C(=O)N1CCN(C)CC1`, for which the Potency result in test [4] and in test [5] was “inactive” each time.
